Here are results for one compound from PubChem BioAssay (NCATS).

Results filed as inconclusive are left out. The source made the active and inactive calls. Unless noted, calls come from the whole dose curve; as a rule, active = well fitted curve in the direction sought with a large enough effect; inconclusive = small, poorly fitted or top-dose-only effect, or another doubt; inactive = no such curve, though single readings can be large; an effect the other way counts as inactive or inconclusive.

Test [1] in a line: qHTS Validation Assay to Find Inhibitors of Chronic Active B-Cell Receptor Signaling (AID 485345; active = well fitted curve in the direction sought with a large enough effect in the main read-out, with a control signal flat, not every such curve was filed as active;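 note: 0% = untreated basal cells and 100% = 10 µM MG-132 proteasome inhibitor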). The method in brief: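 TMD8 ABC-DLBCL cells stably carrying doxycycline-inducible IkappaBalpha–green luciferase fusion plus unfused red luciferase; compounds 46 uM to 3 nM, 4 h at 37C with doxycycline. Corrected green/red luminescence ratio normalized to 10 uM MG-132 and basal cell wells; curves fitted.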
For orientation: Quantitative high-throughput screening tests each substance at several concentrations.

Test [2] concerns the target Beta-2 adrenergic receptor (Homo sapiens) (UniProt P07550). Put plainly: qHTS validation assay of beta-arrestin-biased ligands of beta2-adrenergic receptor (AID 485366). Note: 0% is about no effect. The method in brief:
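Agonism was measured as beta-arrestin recruitment to recombinant beta2-AR, releasing tTA to drive luciferase. Cells were exposed for 18 hr at 37 degrees C to a series up to 46 microM. %Activity from corrected luminescence gave concentration-response curves.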

Test [3] is described as follows: Quantitative high throughput screen for delayed death inhibitors of the malarial parasite plastid, 96 hour incubation (AID 488745). Note: series mostly up to about 29 µM; % is set by controls: 0 for no effect and ±100 for the full control effect; nearly all actives have a fitted effect of over 70% in size. The method in brief: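 Decreased firefly luciferase luminescence indicates inhibited growth of reporter-integrated P. falciparum after two generations (96 h, 37 C, 5% CO2). Infected erythrocytes at 0.1% parasitemia, 2% hematocrit, in Albumax-supplemented RPMI 1640.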

For test [4], the target named is Thioredoxin reductase 1, cytoplasmic (Rattus norvegicus) (UniProt O89049). The test is described as follows: qHTS Assay for Substrates of Mammalian Selenoprotein Thioredoxin Reductase 1 (TrxR1) (AID 488772).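 Note: series mostly up to about 57 µM; 0% is about no effect; a drop in NADPH fluorescence below the no-compound background marks a TrxR1 substrate.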 The method in brief: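 In this dual-purpose format, potential substrates are identified from the first fluorescence read after selenite addition, not from the 8-minute delta. Rat enzyme is preincubated with NADPH and then with compound at ~22 deg C.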
Chain of Thioredoxin reductase 1, cytoplasmic (Rattus norvegicus) (O89049 whole entry, looked up): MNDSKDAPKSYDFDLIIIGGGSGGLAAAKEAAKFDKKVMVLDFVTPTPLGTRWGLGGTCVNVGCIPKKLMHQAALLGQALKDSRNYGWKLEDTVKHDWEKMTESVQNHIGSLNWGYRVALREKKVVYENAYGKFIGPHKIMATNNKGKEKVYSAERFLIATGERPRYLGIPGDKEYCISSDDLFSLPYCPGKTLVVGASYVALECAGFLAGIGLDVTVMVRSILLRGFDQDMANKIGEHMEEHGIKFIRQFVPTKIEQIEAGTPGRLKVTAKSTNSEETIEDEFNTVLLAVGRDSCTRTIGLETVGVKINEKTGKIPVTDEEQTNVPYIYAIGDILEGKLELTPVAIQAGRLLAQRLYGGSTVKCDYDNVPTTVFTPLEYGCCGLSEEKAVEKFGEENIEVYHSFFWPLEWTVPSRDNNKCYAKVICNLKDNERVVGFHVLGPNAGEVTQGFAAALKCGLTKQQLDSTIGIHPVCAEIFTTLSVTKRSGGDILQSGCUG

For test [5] the target is unchanged. The test is described as follows: qHTS Assay for Inhibitors of Mammalian Selenoprotein Thioredoxin Reductase 1 (TrxR1) (AID 488773).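 Note: drop in NADPH fluorescence over an 8 min run after selenite addition; series mostly up to about 57 µM; % is set by controls: 0 for no effect and ±100 for the full control effect; nearly all actives have a fitted effect of over 40% in size.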 The following applies: Potency: inhibition. Summed up:
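Inhibition is scored from the loss of NADPH fluorescence between first and last reads of an 8-min kinetic run. Selenite (400 uM) was the substrate, added after 15 min compound preincubation at room temperature.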

In test [6] the target is Flap endonuclease 1 (Homo sapiens) (UniProt P39748). The test is described as follows: qHTS Validation Assay for the Inhibitors of Human Flap endonuclease 1 (FEN1) (AID 488816). Note: % is set by controls: 0 for no effect and ±100 for the full control effect. The method in brief:
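Enzyme reagent 10 nM; cpds pinned; 15 min RT preinc.; substrate 50 nM final; reads t=0 and 15 min; no-enzyme buffer wells as neg. control; normalized data, 4-parameter Hill fit.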

In test [7] the target is M-phase phosphoprotein 8 (Homo sapiens) (UniProt Q99549). Put plainly: qHTS Validation Assay for Inhibitors for MPP8 Chromodomain Interactions with Methylated Histone Tails (AID 488949).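 Note: AlphaScreen signal from MPP8 chromodomain bound to biotinylated H3K9me3 peptide; top concentration of the series differs between compounds; % is set by controls: 0 for no effect and ±100 for the full control effect; nearly all actives have a fitted effect of over 55% in size.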 Summed up:
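MPP8 (50 nM) was preincubated with biotinylated H3(1-18)K9me3 peptide (50 nM) in PBS pH 7.4, 0.01% Tween-20 for 30 min at room temperature, then with compounds for 30 min; binding was detected by AlphaScreen.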

Test [8] addresses Chromobox protein homolog 1 (Homo sapiens) (UniProt P83916). Put plainly: qHTS Validation Assay for Inhibitors of HP1-beta Chromodomain Interactions with Methylated Histone Tails (AID 488953).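 Note: loss of AlphaScreen luminescence from HP1-beta binding biotinylated H3K9me3 peptide; series mostly up to about 110 µM; % is set by controls: 0 for no effect and ±100 for the full control effect; nearly all actives have a fitted effect of over 50% in size.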 Summed up: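 AlphaScreen proximity signal from streptavidin donor and nickel chelate acceptor beads (final 10 ug/mL) after 30 min dark incubation. Compounds had 30 min at room temperature with preformed complex of 50 nM HP1-beta and 50 nM b-H3(1-18)K9me3 in PBS pH 7.4 with 0.01% Tween-20.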

The target in test [9] is Transient receptor potential cation channel subfamily V member 1 (Homo sapiens) (UniProt Q8NER1). Put plainly: HTS Assay for Compounds that Act as Enhancers of the Vanilloid Receptor 1 (AID 488979). Note: 0% is about no effect. The method in brief: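 TRPV1 cells loaded with Fluo-8 calcium dye; compound added and Ca2+ signal (ex 480/em 520 nm) followed 3 min, then capsaicin at EC20 added and read 2 more min to detect enhancement.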

For test [10], the target named is Thyrotropin receptor (Homo sapiens) (UniProt P16473). The test is described as follows: qHTS Assay for Antagonists of the Thyroid Stimulating Hormone Receptor (AID 488980). Note: series mostly up to about 58 µM; 0% is about no effect. Summed up: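 HEK293 cells transfected with human TSHR, suspended in HEPES-buffered HBSS with 70 uM RO 20-1724, were treated with compounds plus TSH at EC80 (4 nM final). cAMP was measured by competitive HTRF (cryptate anti-cAMP antibody, cAMP-d2 acceptor).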
Chain of Thyrotropin receptor (Homo sapiens) (P16473 whole entry, looked up): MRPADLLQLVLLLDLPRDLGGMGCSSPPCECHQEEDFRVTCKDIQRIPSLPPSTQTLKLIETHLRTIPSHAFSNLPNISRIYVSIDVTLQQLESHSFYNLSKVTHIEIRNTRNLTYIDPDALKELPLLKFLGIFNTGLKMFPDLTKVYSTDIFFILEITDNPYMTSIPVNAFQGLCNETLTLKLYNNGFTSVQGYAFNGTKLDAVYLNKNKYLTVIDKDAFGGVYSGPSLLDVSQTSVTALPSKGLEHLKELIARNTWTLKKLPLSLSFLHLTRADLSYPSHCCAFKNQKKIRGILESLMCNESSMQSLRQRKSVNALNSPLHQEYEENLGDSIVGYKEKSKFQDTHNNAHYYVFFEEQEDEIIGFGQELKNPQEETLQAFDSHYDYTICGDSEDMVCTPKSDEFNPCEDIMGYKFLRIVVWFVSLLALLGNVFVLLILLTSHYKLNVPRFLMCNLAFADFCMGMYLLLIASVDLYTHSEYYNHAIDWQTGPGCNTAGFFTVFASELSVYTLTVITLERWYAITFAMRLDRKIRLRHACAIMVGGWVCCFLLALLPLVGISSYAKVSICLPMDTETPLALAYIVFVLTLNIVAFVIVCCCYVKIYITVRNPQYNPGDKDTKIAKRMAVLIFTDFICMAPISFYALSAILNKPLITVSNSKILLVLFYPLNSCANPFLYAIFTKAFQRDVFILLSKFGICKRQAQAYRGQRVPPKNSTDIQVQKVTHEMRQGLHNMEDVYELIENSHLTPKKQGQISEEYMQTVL

Test [11] addresses D(1A) dopamine receptor (Homo sapiens) (UniProt P21728). Put plainly: HTS Assay for Allosteric Agonists of the Human D1 Dopamine Receptor: Primary Screen for Agonists (AID 488981). Note: 0% is about no effect. The method in brief: (§1)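 Tetracycline-induced HEK293 Trex D1 cells with forced coupling to calcium, loaded with no-wash calcium dye; kinetic fluorescence read 180 s after compound addition for agonism, then a further 180 s after an EC20 dopamine challenge for potentiation.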

Test [12] has the same target. Put plainly: HTS Assay for Allosteric Agonists of the Human D1 Dopamine Receptor: Primary Screen for Potentiators (AID 488982). Note: 0% is about no effect. Summed up: as §1
The target is the same in test [13]. The test is described as follows: HTS Assay for Allosteric Agonists of the Human D1 Dopamine Receptor: Primary Screen for Antagonists (AID 488983).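 Note: calcium flux response to an EC80 dopamine challenge measured with no-wash dye; % is set by controls: 0 for no effect and ±100 for the full control effect; nearly all actives have a fitted effect of over 65% in size.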 Summed up: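 Calcium-flux read-out in inducible HEK293 T-REx cells expressing D1, dye-loaded 30–90 min at room temperature. Kinetic reads: 180 s after compound (agonist phase), then 180 s after an EC80 dopamine challenge.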

Test [14] can be described thus: Validation screen for small molecules that induce genotoxicity in human embryonic kidney (HEK293T) cells expressing luciferase-tagged ELG1 (AID 493106). Note: 0% is about no effect. Summed up: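 ELG1-luciferase reporter readout (ONE-Glo, 30 min, room temperature) after 16 hr compound treatment at 37 °C of HEK293T cells at 2,000 per well. Rising luminescence flags genotoxic stress.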
In test [15] the target is ATPase family AAA domain-containing protein 5 (Homo sapiens) (UniProt Q96QE3). The test is described as follows: Validation screen for small molecules that inhibit ELG1-dependent DNA repair in human embryonic kidney (HEK293T) cells expressing luciferase-tagged ELG1 (AID 493107).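 Note: series mostly up to about 46 µM; % is set by controls: 0 for no effect and ±100 for the full control effect; inhibitors lower the ELG1-luciferase luminescence signal; nearly all actives have a fitted effect of over 70% in size.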 Summed up:
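Luciferase read-out, ONE-Glo, 30 min at room temperature, follows 16 h co-exposure at 37 C of compound and the DNA-damaging agent 5-fluorouridine. Cells: HEK293T with ELG1-luciferase fusion, 2,000 per well, DMSO as vehicle.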

Test [16] concerns the target Thyrotropin-releasing hormone receptor (Homo sapiens) (UniProt P34981). Put plainly: qHTS for Small Molecule Agonists and Allosteric Enhancers of Human TRH Receptor: Validation Screen for Agonists (AID 493127;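 active = calcium activation more than 3 SD above the typical response in the agonist read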;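 note: intracellular calcium rise by fluo-8 fluorescence before TRH EC20 addition; 0% is about no effect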). The following applies: TRH receptor agonist cell assay; at 2 µM; stronger effect = higher value. Summed up:
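Compound-evoked intracellular calcium release in fluo-8-loaded TRHR cells, read kinetically on FDSS (Ex 480/Em 530, 1 s/cycle) after 23 nL pintool transfer. Agonist phase preceded 10 nM TRH EC20 addition.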

Test [17] is described as follows: Nrf2 qHTS screen for inhibitors: Validation (AID 493153; active = well fitted inhibition curve with a large enough effect in the main read-out, with a control signal flat, not every such curve was filed as active). The following applies: Potency: luciferase luminescence; viability change: measured here: cytotoxicity max response. Summed up: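 Concentration-response on A549 ARE_Fluc reporter cells exposed 18-24 h at 37 C, 5% CO2. Cytotoxicity read first by CellTiter-Fluor fluorescence (Ex 405/Em 525), then Nrf2 inhibition by BugLite luminescence after 15 min.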

Chain of D(1A) dopamine receptor (Homo sapiens) (P21728 whole entry, looked up): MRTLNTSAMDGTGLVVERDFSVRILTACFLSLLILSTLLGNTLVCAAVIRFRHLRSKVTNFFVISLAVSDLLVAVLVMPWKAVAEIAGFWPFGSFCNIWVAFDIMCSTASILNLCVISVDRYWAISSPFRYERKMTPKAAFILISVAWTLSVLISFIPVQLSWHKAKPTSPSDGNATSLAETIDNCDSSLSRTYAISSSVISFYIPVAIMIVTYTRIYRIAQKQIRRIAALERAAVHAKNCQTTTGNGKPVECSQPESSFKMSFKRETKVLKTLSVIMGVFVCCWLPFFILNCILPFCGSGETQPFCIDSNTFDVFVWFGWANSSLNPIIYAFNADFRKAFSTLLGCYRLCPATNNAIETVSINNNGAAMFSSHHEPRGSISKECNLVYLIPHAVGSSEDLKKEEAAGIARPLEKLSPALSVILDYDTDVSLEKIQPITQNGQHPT
Chain of M-phase phosphoprotein 8 (Homo sapiens) (Q99549 whole entry, looked up): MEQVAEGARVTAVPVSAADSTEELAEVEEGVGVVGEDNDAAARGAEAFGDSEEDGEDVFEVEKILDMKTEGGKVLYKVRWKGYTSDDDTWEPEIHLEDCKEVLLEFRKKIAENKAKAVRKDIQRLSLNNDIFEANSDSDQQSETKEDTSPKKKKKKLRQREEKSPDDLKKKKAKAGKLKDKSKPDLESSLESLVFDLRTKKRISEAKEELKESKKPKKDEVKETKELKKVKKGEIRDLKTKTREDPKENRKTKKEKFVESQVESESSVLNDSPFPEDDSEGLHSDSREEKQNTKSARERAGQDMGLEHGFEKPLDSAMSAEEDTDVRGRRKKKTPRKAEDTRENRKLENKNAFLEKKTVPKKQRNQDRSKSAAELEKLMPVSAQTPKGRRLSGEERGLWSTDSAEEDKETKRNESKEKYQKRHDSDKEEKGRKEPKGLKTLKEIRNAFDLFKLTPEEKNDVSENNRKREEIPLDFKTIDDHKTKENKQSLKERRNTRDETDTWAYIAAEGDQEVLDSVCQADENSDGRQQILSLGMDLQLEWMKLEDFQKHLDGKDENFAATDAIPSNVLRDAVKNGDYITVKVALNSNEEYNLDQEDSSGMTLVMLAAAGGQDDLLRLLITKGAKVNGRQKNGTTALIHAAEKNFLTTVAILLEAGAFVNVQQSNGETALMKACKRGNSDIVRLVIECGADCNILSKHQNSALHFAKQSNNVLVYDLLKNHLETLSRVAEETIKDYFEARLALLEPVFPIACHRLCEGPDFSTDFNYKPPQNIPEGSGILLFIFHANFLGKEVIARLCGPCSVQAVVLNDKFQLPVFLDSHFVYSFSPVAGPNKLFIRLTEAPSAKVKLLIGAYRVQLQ
Chain of ATPase family AAA domain-containing protein 5 (Homo sapiens) (Q96QE3 whole entry, looked up, the tested form may be a part): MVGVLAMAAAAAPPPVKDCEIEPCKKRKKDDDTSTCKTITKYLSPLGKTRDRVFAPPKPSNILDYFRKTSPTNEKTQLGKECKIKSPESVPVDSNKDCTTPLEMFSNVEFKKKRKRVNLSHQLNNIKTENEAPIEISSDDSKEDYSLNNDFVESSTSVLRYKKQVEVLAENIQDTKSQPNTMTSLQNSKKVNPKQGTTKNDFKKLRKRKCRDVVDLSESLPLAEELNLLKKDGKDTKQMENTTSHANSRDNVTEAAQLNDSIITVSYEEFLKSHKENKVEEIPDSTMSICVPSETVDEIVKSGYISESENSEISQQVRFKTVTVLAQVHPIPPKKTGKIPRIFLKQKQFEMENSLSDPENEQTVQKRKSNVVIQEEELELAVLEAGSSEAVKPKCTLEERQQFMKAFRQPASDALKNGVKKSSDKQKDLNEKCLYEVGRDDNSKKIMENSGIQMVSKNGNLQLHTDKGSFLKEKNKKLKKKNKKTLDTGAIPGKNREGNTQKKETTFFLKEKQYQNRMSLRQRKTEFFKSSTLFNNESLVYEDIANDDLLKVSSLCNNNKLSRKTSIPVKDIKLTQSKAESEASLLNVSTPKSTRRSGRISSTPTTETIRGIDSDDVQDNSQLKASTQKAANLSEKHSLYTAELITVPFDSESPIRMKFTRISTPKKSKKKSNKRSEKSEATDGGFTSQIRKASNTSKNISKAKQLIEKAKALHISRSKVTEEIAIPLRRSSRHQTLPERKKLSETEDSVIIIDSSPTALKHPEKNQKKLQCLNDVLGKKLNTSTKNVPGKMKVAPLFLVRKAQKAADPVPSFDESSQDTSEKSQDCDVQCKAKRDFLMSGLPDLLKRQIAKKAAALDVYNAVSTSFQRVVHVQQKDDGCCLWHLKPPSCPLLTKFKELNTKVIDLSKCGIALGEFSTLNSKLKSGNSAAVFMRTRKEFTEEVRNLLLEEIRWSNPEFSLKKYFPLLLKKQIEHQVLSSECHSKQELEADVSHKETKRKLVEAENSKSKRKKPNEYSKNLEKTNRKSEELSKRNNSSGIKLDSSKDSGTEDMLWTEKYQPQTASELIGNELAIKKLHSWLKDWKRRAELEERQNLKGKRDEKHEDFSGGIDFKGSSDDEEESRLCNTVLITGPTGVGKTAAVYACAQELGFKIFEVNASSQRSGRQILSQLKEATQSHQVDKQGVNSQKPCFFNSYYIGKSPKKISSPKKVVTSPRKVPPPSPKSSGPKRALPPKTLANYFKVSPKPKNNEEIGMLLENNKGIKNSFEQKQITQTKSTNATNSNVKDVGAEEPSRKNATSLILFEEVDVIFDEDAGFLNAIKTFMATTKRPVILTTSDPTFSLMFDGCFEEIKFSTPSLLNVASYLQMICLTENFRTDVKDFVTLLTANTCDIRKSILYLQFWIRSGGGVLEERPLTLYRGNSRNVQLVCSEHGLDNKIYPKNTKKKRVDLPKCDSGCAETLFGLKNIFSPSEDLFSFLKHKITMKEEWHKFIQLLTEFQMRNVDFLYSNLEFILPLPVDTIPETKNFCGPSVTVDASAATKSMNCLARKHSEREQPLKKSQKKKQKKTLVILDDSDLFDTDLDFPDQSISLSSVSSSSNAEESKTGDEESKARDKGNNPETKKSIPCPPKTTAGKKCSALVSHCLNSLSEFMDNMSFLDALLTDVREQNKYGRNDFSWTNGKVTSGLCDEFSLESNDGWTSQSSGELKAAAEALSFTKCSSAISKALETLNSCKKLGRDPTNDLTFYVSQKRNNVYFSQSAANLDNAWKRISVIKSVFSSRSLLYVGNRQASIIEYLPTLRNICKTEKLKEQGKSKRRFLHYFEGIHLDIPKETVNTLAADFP
Chain of Chromobox protein homolog 1 (Homo sapiens) (P83916 whole entry, looked up): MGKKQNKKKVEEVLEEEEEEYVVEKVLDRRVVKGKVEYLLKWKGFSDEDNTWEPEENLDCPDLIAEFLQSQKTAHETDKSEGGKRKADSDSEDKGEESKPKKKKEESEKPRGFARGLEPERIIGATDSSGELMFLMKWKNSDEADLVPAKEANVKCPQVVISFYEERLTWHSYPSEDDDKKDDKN
Chain of Flap endonuclease 1 (Homo sapiens) (P39748 whole entry, looked up): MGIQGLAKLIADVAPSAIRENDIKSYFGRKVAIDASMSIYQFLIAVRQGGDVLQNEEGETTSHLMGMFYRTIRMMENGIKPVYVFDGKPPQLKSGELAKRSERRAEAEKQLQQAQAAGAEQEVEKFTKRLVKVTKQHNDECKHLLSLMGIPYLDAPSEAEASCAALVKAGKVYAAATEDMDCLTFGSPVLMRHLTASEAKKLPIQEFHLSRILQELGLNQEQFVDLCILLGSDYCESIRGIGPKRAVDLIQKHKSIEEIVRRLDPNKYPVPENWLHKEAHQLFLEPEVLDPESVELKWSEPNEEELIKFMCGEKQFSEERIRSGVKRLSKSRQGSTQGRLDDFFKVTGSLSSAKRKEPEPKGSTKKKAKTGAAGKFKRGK

On to `O=[N+]([O-])c1ccc(O[C@@H]2O[C@H](CO)[C@@H](O)[C@H](O)[C@H]2F)c([N+](=O)[O-])c1`, for which the result in test [1], in [2], in test [4], in [9], in test [10] and in test [11] was inactive. The call in [13] and in test [14] was inactive. The Potency entry in [3], in test [5], in test [6], in test [7], in test [8] and in test [12] was “inactive” throughout. Moreover, the Potency result in test [15] and in [17] was “inactive” throughout. Besides, the activation in test [16] was 1.06% (inactive). For the same compound, the viability change in test [17] is -9.61%.
